Assay outcomes: PubChem BioAssay, National Center for Advancing Translational Sciences (NCATS)
NS1 inh: blocks influenza NS1 protein function; AID 2326; 270,000 tested, 0.4% active; Potency, µM (doses to about 46.1 µM); calls by dose curve; also: actives are rising curves; nearly all actives have a fitted effect of over 50% in size
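Compounds were scored for reversing the slow growth caused by influenza A NS1 in S. cerevisiae, measured by optical density at 600 nm. Assay medium contained 2% galactose at pH 6.0; NS1-free yeast of the same strain were the positive control.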
AMA1 RON2 block: AMA1-RON2 (P. falciparum) interaction inhibition | AlphaScreen AMA1-biotinylated RON2 peptide binding | AID 720542 | 360,000 tested, 0.2% active | Potency, µM (series often up to 58.2 µM), actives largely listed as inhibitors; also: nearly all actives have a fitted effect of over 45% in size
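AMA1 (3D7) with his tag at 25 nM final met compounds first, then biotinylated RON2 peptide at 25 nM; detection used donor plus acceptor beads, 10 µg/mL apiece, read by AlphaScreen after 30 min at room temperature.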
Sm TGR block: S. mansoni TGR enzyme inhibition; 360,000 tested, 3% active; AID 485364; purified TGR, DTNB reduction, TNB absorbance 405 nm; Q962Y6; Potency, µM (top dose mostly 114 µM), most hits filed as inhibitors; also: nearly all actives have a fitted effect of over 60% in size
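TGR 20 nM + NADPH 100 uM (dispensed conc.), cpd preinc 15 min RT; start with NADPH (500 uM addition) then DTNB (15 mM addition). Kinetic TNB absorbance, 405 nm filter. Four-parameter Hill fit across titration.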
Pf growth 96h: P. falciparum growth inhibition at 96 hours; P. falciparum luciferase reporter growth, 96 h; Potency, µM (titrated, usually from 28.7 µM), usual class: inhibitors; 320,000 tested, 6.9% active; AID 504834
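P. falciparum expressing integrated firefly luciferase grown in erythrocytes (2% hematocrit, 0.05% parasitemia final) with compounds for 96 hours at 37 C, 5% CO2. Growth inhibition read as loss of luminescence after adding luciferase detection reagent.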
Pf growth 48h: P. falciparum growth inhibition at 48 hours (one generation); 310,000 tested, 5.9% active; Potency, µM (highest dose often 28.7 µM), usual class: inhibitors; P. falciparum luciferase growth in erythrocytes, 48 h
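Luminescence readout; reporter = integrated firefly luciferase in P. falciparum. RBC culture at 2% hematocrit, 0.1% parasitemia final, 37 C/5% CO2; decreased signal taken as growth inhibition.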
Numbers stand for hits; – = inactive; ? = inconclusive; · = no result given; [ ] = dose if it differs, or a comment. In the library only some 11% were active in any assay of this set; here they are far more common. Unless noted, calls follow the shape of the dose curve; as a rule, active = well fitted curve in the direction sought with a large enough effect; inconclusive = small, poorly fitted or top-dose-only effect, or another doubt; inactive = no such curve, though single readings can be large; an effect the other way counts as inactive or inconclusive.

SMILES	NS1 inh	AMA1 RON2 block	Sm TGR block	Pf growth 96h	Pf growth 48h
CCC1C=CC=CC[C@H](C)[C@@H](O)[C@](C)(O)C(=O)[C@@H](C)[C@H](O)[C@@H](C)C(=O)[C@H](C)[C@@H](O)[C@H](C)C=CC(=O)OC2[C@@H](C)C(CC1)OC1(CC[C@@H](C)C(C[C@H](C)O)O1)[C@@H]2C (some centres undefined)	·	·	–	0.12µM	0.13µM
Cc1ccc2cn[nH]c2c1NC(=S)NC(=O)c1ccccc1	–	–	14µM	–	–
COc1ccccc1OCCCn1cc(C(=O)C2CC2)c2ccccc21	–	–	–	?	12µM
CCN(CCO)CCCC(C)Nc1ccnc2cc(Cl)ccc12 (centres undefined)	·	·	·	0.17µM	0.15µM
Cc1cccc(NC(=O)COC(=O)c2cc(C)n(C3CC3)c2C)c1	·	–	–	?	9.3µM
O=c1ccnc(Sc2ncccc2[N+](=O)[O-])[nH]1	–	–	–	–	–
Cc1cccc[n+]1CC(=O)/C=C1\N(C)c2ccccc2C1(C)C	–	–	–	2.94µM	2.94µM
COc1cccc(C2c3[nH]c4ccccc4c3CCN2Cc2cccn2-c2ncccn2)c1 (centres undefined)	–	–	?	5.2µM	?
COc1cc(C2NC(=O)c3ccccc3O2)cc(OC)c1OC (centres undefined)	–	–	–	?	·
COc1cc(C2Oc3ccccc3C=C2[N+](=O)[O-])cc(OC)c1OC (centres undefined)	–	?	32µM	?	?
COc1cc(OC)cc(OCC(O)Cn2cnc3cc(C)c(C)cc32)c1 (centres undefined)	–	–	–	10µM	·
CC(C)Cc1cc(-c2ccco2)c(C#N)c(N)n1	–	–	35µM	–	–
CCOc1ccc(C2=Nn3c(nnc3-c3ccccc3OC)SC2)cc1	–	–	–	?	13µM
Cn1nnnc1Sc1ncnc2scc(-c3ccccc3)c12	–	–	–	–	12µM
Cc1nc2c(-c3ccc(F)cc3)c(C)nn2c(C)c1CCC(=O)NCc1cccc(Cl)c1	·	·	–	·	·
CCCC(C)NC(=O)CSc1nnc2ccccn12 (centres undefined)	·	–	–	–	–
O=C(NCCn1cc(SCc2ccc(F)cc2)c2ccccc21)c1cccs1	·	·	–	·	·
O=C1C(Cl)=CC(=Nc2ccc(O)cc2)C=C1Cl	·	–	0.89µM	–	?
COc1ccc(Cl)cc1C(=O)n1cnc2ccccc21	–	–	–	?	–
CC(C)n1c(=O)c(C=Nc2ccc(F)cc2)c(O)n(Cc2ccco2)c1=O	–	–	–	?	15µM
CCN(CC)S(=O)(=O)c1cccc(N=Nc2sc(N)nc2C)c1	–	–	–	11.7µM	–[0.00184 µM]
Cc1ccc(N(C(=O)c2csnn2)C(C(=O)NC(C)(C)C)c2ccncc2)cc1 (centres undefined)	–	–	–	–	–
COc1ccc(NC(=O)C2CCCN(S(=O)(=O)c3ccccc3)C2)c(OC)c1 (centres undefined)	–	–	–	?	–
O=C1c2ccccc2C2(c3ccccc3)NCCCN12 (centres undefined)	–	–	–	–	–
Cn1nc(/C=C/c2ccccc2)ccc1=O	·	–	–	–	–
SMILES	NS1 inh	AMA1 RON2 block	Sm TGR block	Pf growth 96h	Pf growth 48h
O=C(CCNC(=O)c1ccc([N+](=O)[O-])cc1)Nc1ccc(S(=O)(=O)N2CCOCC2)cc1	·	–	–	?	?
CC(C)CCn1c(N)c(C(=O)OCC2CCCO2)c2nc3ccccc3nc21 (centres undefined)	–	–	–	?	?
O=[N+]([O-])c1ccc(N2CCCC2)c2ccncc12	–	–	–	–	?
CN(c1ccccc1N(C)S(=O)(=O)c1ccccc1)S(=O)(=O)c1ccccc1	·	–	·	·	·
N#Cc1c(-c2ccco2)cc(-c2ccc(F)cc2)nc1N	–	–	6.3µM	–[5.75 µM]	–
CC(C)CCNC(=O)c1cn(CC(C)C)c(=O)c2c1c1ccccc1n2C	–	–	–	?	–
Cc1ccc(Cn2nnnc2CN2CCC(n3nnc4cc(C)ccc43)CC2)cc1	–	–	–	13.1µM	?
Cc1ccc[n+](CC(=O)/C=C2\N(C)c3ccccc3C2(C)C)c1	–	–[11.6 µM]	–	0.37µM	?
Cc1ccccc1Nc1nc(N)nc(COC(=O)c2cccc(S(=O)(=O)N(C)c3ccccc3)c2)n1	–	–	–	5.86µM	?
CC1Cc2ccccc2N1C(=O)CCNS(=O)(=O)c1cccc2nsnc12 (centres undefined)	–	–	–	2.6µM	–
COc1ccc(-c2cc3nc(-c4ccccc4)cc(N4CCN(C(C)=O)CC4)n3n2)cc1	·	–	·	·	·
COc1ccc2oc(C(=O)N3CCN(S(=O)(=O)c4cccc([N+](=O)[O-])c4)CC3)c(C)c2c1	–	–	–	8.3µM	?
CN1/C(=C\C(=O)C[n+]2cccc(C(N)=O)c2)C(C)(C)c2ccccc21	·	–	–	?	?
CC(Sc1nnc(Cc2ccccc2)o1)C(=O)NC1(C#N)CCCCC1 (centres undefined)	·	–	·	·	·
CCOC(=O)N1CCN(C(=O)c2cn(C)c(=O)c3c2c2ccccc2n3C)CC1	–	–	–	·	?
Cc1cc(NC(=O)CSc2nccn2-c2cccc(C)c2C)no1	·	–	–	8.3µM	?
CN(C)c1ncc([N+](=O)[O-])cc1C(F)(F)F	–	–	?	–	0.74µM
O=C1CSC(=S)N1/N=C/c1ccc2c(c1)OCCO2	–	–	7.1µM	–	·
Cc1cc(OCC(=O)N(Cc2ccco2)c2c(N)n(Cc3ccccc3)c(=O)[nH]c2=O)ccc1Cl	·	–	?	?	?
Oc1ccc(Nc2ccnc3cc(Cl)ccc23)cc1	–	–	–	1.9µM	1µM
CC(=O)Nc1ccc2nc(-c3cccn3C)[nH]c2c1	–	–	–	–	–
O=C(Nc1ccc(Cc2ccc(NC(=O)C3CC3)cc2)cc1)C1CC1	·	–	–	–	–
Cc1ccc(Cn2nc(C)c(C(=O)N3CCN(S(=O)(=O)/C=C/c4ccccc4)CC3)c2C)cc1	·	–	–	3.3µM	6.6µM
COc1ccccc1C(=O)NCC1CCN(c2ccc(S(=O)(=O)N3CCOCC3)cc2)CC1	–	–	–	3.29µM	·
O=C(NCc1ccc(F)cc1)c1cc(-c2ccccn2)nc2ccc(S(=O)(=O)N3CCOCC3)cc12	·	–	·	·	·
O=C(c1c[nH]c2ccccc12)C(O)C(c1ccccc1)N1CCOCC1 (centres undefined)	–	–	–	–	–
CCCN(CCC)C(=O)CC(c1ccccc1)c1cc(Br)ccc1O (centres undefined)	–	–	–	·	13µM
COC(=O)C1=C(c2ccc(-c3ccccc3)c(F)c2)C[C@@H]2CC[C@H]1N2C(=O)NC1CCCCC1	·	–	–	?	?
COc1ccc(CNCCC(c2ccccc2)c2ccc(OC(C)C)cc2)cc1OC (centres undefined)	–	–	–	?	9.3µM
